Measured values published in PubChem BioAssay.
Where “and” joins values, the source holds several entries; their conditions need not be identical. Identical values can stand only once. Some compounds were tested as several samples or in several runs, with calls that do not always agree. Calls of active or inactive are those of the source.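 Rule for the calls, unless noted: active = thallium flux through the channel raised or lowered by more than 3 SD from vehicle-only wells, actives on both sides; inactive = the rest.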

Experiments:
[1] = blockers of polyQ-driven CASP3 activation – cell-based (AID 1583); conditions: polyglutamine-induced caspase-3 activation, cell assay; stronger effect = higher value;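 tested at 10 µM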
[2] = yeast 75Q aggregation reduction – 75Q-TubU reporter (AID 1593); conditions: Yeast 75Q polyglutamine aggregation reporter
[3] = blockers of cytochrome c efflux from mitochondria – biochemical, purified mitochondria (AID 1603); conditions: stronger effect = lower value;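 note: mouse liver mitochondria challenged with calcium chloride; signal normalized to the plate average as 100%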
[4] = polyglutamine aggregate formation blockers (AID 1604); conditions: polyglutamine-induced protein aggregation inhibition assay; stronger effect = higher value; tested at 2.5 µM
[5] = glutamate transport activators, MN-1 cells, MN-1 cell line (AID 1612); conditions: MN-1 motor neuron cells, stronger effect = higher value;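 note: tested at 1 µM final; 0% = mean of DMSO vehicle wells on each plate; positive means more glutamate uptake than control and negative means less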
[6] = signal quenchers or enhancers, Cy5 substrate/SSB – biochemical, NIH Clinical Collection, E. coli SSB, artefact control for HCV NS3 helicase inhibitor project (AID 743268; call rule not given here); conditions: Cy5-oligo bound E. coli SSB, fluorescence interference
[7] = system: Hepatitis C virus NS3 helicase; experiment: blockers of NS3h binding to DNA – biochemical, fluorescence polarization, NIH Clinical Collection, primary screen (AID 743270; call rule not given here); conditions: NS3 helicase binding to Cy5-dT15 DNA, stronger effect = higher value, concentration not given here
[8] = target: Single-stranded DNA-binding protein (Escherichia coli (strain K12)) (UniProt P0AGE0); experiment: SSB-ssDNA binding inhibitors – biochemical, fluorescence polarization, NIH Clinical Collection, counter-screen for HCV NS3 helicase inhibitor project (AID 743271; in the data active = inhibition above about 28%); conditions: E. coli SSB-DNA binding, stronger effect = higher value, concentration not given here
[9] = compounds distorting NS3 helicase fluorescence signal – biochemical, NIH Clinical Collection, artefact control for HCV NS3 helicase inhibitor project (AID 743272; call rule not given here;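 note: HCV NS3 helicase with a Cy5 labelled single stranded DNA probe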); conditions: fluorescence interference counterscreen, HCV NS3 helicase assay; stronger effect = lower value
[10] = galactose survival enhancers in mitochondrial complex I cybrids – cell-based, galactose medium, ATP luminescence, primary screen (AID 1645843;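 active = z-score of at least 1.8 in each of two replicates, scored against plate mean and spread of sample wells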;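 note: positive z means more ATP and so rescue of galactose-driven cybrid death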); conditions: complex I mutant cybrid cells, 72 h, stronger effect = higher value
F380Y/beta4 = experiment: BK channel mutant inhibitors and activators – cell-based, U2OS BacMam, thallium flux, beta subunits, selectivity assay, profiling panel (AID 1259406); conditions: U2OS BacMam BK variants, at 30 µM;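 note: initial slope of Thallos dye fluorescence rise after thallium is added; log ratio against the mean of 0.3% DMSO vehicle wells on the same plate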
[11] = target: Calcium-activated potassium channel subunit alpha-1 (Homo sapiens) + Leucine-rich repeat-containing protein 26 (Homo sapiens) (UniProt Q12791+Q2I0M4); experiment: as above; conditions: U2OS BacMam BK variants, F380Y/Slo1WT/gamma1, at 30 µM
Chain of Calcium-activated potassium channel subunit alpha-1 (Homo sapiens) + Leucine-rich repeat-containing protein 26 (Homo sapiens) (Q2I0M4 whole entry, looked up, one chain of several): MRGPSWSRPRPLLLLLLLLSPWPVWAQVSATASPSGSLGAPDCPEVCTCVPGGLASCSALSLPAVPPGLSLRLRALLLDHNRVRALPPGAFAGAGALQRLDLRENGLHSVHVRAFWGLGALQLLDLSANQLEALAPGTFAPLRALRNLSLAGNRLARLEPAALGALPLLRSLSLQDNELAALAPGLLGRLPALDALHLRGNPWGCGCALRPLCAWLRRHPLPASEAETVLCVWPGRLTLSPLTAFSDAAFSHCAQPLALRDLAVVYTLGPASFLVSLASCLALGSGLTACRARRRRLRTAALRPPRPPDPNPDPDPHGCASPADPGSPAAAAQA

R275C = experiment: as above; conditions: U2OS BacMam BK variants, at 30 µM
R275C/beta1 = experiment: as above; conditions: U2OS BacMam BK variants, at 30 µM
R275C/beta2Delta = experiment: as above; conditions: U2OS BacMam BK variants, at 30 µM
R275C/beta4 = experiment: as above; conditions: U2OS BacMam BK variants, at 30 µM
R275C/Slo1WT/beta2 = experiment: as above; conditions: U2OS BacMam BK variants, at 30 µM
[12] = growth inhibition, single agent or in combination, cell-based, chromothripsis tumors, cisplatin or BGB combos (AID 1671449; in the data active = inhibition above about 80%;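 note: cells exposed for 96 hours; 0% = vehicle DMSO and 100% = killing by high DMSO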); conditions: LFS_MB_P medulloblastoma cells
[13] = growth inhibition, single agent and combos, cell-based, chromothripsis tumors, cisplatin or BGB combos (AID 1671450; in the data active = inhibition above about 80%;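 note: cells exposed to compound for four days; 0% = vehicle DMSO and 100% = cell killing by high DMSO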); conditions: HDN33 neuroblastoma cells, stronger effect = higher value
[14] = growth inhibition, single agents and combos, HTB85, cell-based, BGB or cisplatin IC20 combos, synergistic combos for chromothripsis tumors (AID 1671453; in the data active = inhibition above about 80%;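 note: cells exposed for 96 hours before readout; 0% = vehicle DMSO and 100% = high DMSO killing control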); conditions: HTB85 osteosarcoma cells, drug combinations, stronger effect = higher value

Structure (SMILES): COC1=CC(=O)C[C@@H](C)[C@]12Oc1c(Cl)c(OC)cc(OC)c1C2=O
- inhibition [1]: 4.47%
- score [2]: 1
- cytochrome c release ratio [3]: 1.14
- inhibition of aggregation [4]: 56.8%
- glutamate uptake change [5]: -9%
- fluorescence ratio [6]: 1 (inactive)
- inhibition [7]: -4.09% (inactive)
- inhibition [8]: -3.53% (inactive)
- fluorescence ratio [9]: 1 (inactive)
- z-score [10]: 1.05 (inactive)
- log fold change Tl+ flux (F380Y/beta4): -0.0398 (inactive)
- log fold change Tl+ flux [11]: -0.0624 (inactive)
- log fold change Tl+ flux (R275C): -0.0442 (inactive)
- log fold change Tl+ flux (R275C/beta1): 0.0145 (inactive)
- log fold change Tl+ flux (R275C/beta2Delta): -0.00445 (inactive)
- log fold change Tl+ flux (R275C/beta4): -0.0288 (inactive)
- log fold change Tl+ flux (R275C/Slo1WT/beta2): 0.00636 (inactive)

Structure (SMILES): Nc1ncn([C@@H]2O[C@H](CO)[C@@H](O)[C@H]2O)c(=O)n1
- inhibition [1]: -3.83%
- score [2]: 1.31
- cytochrome c release ratio [3]: 1.03
- inhibition of aggregation [4]: 38.1%
- glutamate uptake change [5]: 3.18%
- fluorescence ratio [6]: 1.02 (inactive)
- inhibition [7]: 1.36% (inactive)
- inhibition [8]: 4.86% (inactive)
- fluorescence ratio [9]: 1.04 (inactive)
- z-score [10]: -1.16 (inactive) and -0.05 (inactive)
- log fold change Tl+ flux (F380Y/beta4): -0.0152 (inactive)
- log fold change Tl+ flux [11]: 0.00381 (inactive)
- log fold change Tl+ flux (R275C): 0.0227 (inactive)
- log fold change Tl+ flux (R275C/beta1): 0.00104 (inactive)
- log fold change Tl+ flux (R275C/beta2Delta): 0.0218 (inactive)
- log fold change Tl+ flux (R275C/beta4): 0.000291 (inactive)
- log fold change Tl+ flux (R275C/Slo1WT/beta2): -0.00199 (inactive)

Structure (SMILES): NC(=O)N1c2ccccc2CC(=O)c2ccccc21
- fluorescence ratio [6]: 0.99 (inactive)
- inhibition [7]: -5.15% (inactive)
- inhibition [8]: -2.41% (inactive)
- fluorescence ratio [9]: 0.97 (inactive)
- z-score [10]: -1.62 (inactive) and -0.18 (inactive)
- log fold change Tl+ flux (F380Y/beta4): -0.0339 (inactive)
- log fold change Tl+ flux [11]: 0.0743 (inactive)
- log fold change Tl+ flux (R275C): -0.0757 (inactive)
- log fold change Tl+ flux (R275C/beta1): 0.0898 (active)
- log fold change Tl+ flux (R275C/beta2Delta): 0.1 (active)
- log fold change Tl+ flux (R275C/beta4): -0.00127 (inactive)
- log fold change Tl+ flux (R275C/Slo1WT/beta2): 0.048 (inactive)

Structure (SMILES): c1ccc2[nH]c(-c3cscn3)nc2c1
- inhibition [1]: -3.31%
- score [2]: 0.53
- cytochrome c release ratio [3]: 1.13
- inhibition of aggregation [4]: 30.1%
- glutamate uptake change [5]: -14%
- fluorescence ratio [6]: 1.06 (inactive)
- inhibition [7]: 0.45% (inactive)
- inhibition [8]: -0.48% (inactive)
- fluorescence ratio [9]: 0.97 (inactive)
- z-score [10]: 0.46 (inactive)
- log fold change Tl+ flux (F380Y/beta4): 0.0538 (inactive)
- log fold change Tl+ flux [11]: 0.048 (inactive)
- log fold change Tl+ flux (R275C): 0.0284 (inactive)
- log fold change Tl+ flux (R275C/beta1): -0.0377 (inactive)
- log fold change Tl+ flux (R275C/beta2Delta): -0.0148 (inactive)
- log fold change Tl+ flux (R275C/beta4): -0.00629 (inactive)
- log fold change Tl+ flux (R275C/Slo1WT/beta2): 0.0186 (inactive)

Structure (SMILES): O=c1[nH]cc(F)c(=O)[nH]1
- inhibition [1]: 7.47%
- score [2]: 0.35
- cytochrome c release ratio [3]: 0.98
- inhibition of aggregation [4]: 41.6%
- glutamate uptake change [5]: -1.19%
- fluorescence ratio [6]: 0.97 (inactive)
- inhibition [7]: -3.18% (inactive)
- inhibition [8]: -0.48% (inactive)
- fluorescence ratio [9]: 0.92 (inactive)
- z-score [10]: 6.85 (active) and -1.25 (inactive) and 2.99 (active)
- inhibition ([12]; at 0.5 µM, stronger effect = higher value): 4.15% (inactive)
- inhibition ([12]; measured here: combination with BGB IC20, at 0.005 µM): 0.419%
- inhibition ([12]; measured here: combination with BGB IC40, at 0.005 µM): -26%
- inhibition ([12]; measured here: combination with BGB IC40, at 0.05 µM): -17%
- inhibition ([12]; measured here: combination with cisplatin, at 0.5 µM, stronger effect = higher value): 59.2%
- inhibition ([12]; measured here: combination with cisplatin, at 5 µM, stronger effect = higher value): -27.9%
- inhibition ([13]; BGB combo, at 5 µM): 30.6%
- inhibition ([13]; at 0.5 µM): 16.5% (inactive)
- inhibition ([13]; cisplatin combo, at 5 µM): 40.1%
- inhibition ([13]; measured here: with BGB IC20 combination, at 0.5 µM): -26.4%
- inhibition ([13]; measured here: with cisplatin IC20 combination, at 0.5 µM): 0.453%
- inhibition ([13]; single agent, at 5 µM): 42.5%
- inhibition ([14]; at 0.5 µM): -17.6% (inactive)
- inhibition ([14]; measured here: with BGB IC20, at 0.5 µM): -36.1%
- inhibition ([14]; measured here: with BGB IC20, at 5 µM): 17.5%
- inhibition ([14]; measured here: with cisplatin IC20, at 0.5 µM): -12.5%
- inhibition ([14]; measured here: with cisplatin IC20, at 5 µM): 22.8%
- inhibition ([14]; single agent, at 5 µM): 21.8%
- log fold change Tl+ flux (F380Y/beta4): -0.0444 (inactive)
- log fold change Tl+ flux [11]: -0.0276 (inactive)
- log fold change Tl+ flux (R275C): -0.0492 (inactive)
- log fold change Tl+ flux (R275C/beta1): 0.0262 (inactive)
- log fold change Tl+ flux (R275C/beta2Delta): -0.0331 (inactive)
- log fold change Tl+ flux (R275C/beta4): -0.0876 (inactive)
- log fold change Tl+ flux (R275C/Slo1WT/beta2): 0.0575 (inactive)

Structure (SMILES): CCCNCC(O)COc1ccccc1C(=O)CCc1ccccc1 (configuration not stated)
- inhibition [1]: -14.1%
- score [2]: 1.02
- cytochrome c release ratio [3]: 1.16
- inhibition of aggregation [4]: 21.6%
- glutamate uptake change [5]: 9.21%
- fluorescence ratio [6]: 1.02 (inactive)
- inhibition [7]: -5% (inactive)
- inhibition [8]: -2% (inactive)
- fluorescence ratio [9]: 0.99 (inactive)
- z-score [10]: -1.23 (inactive) and -1.36 (inactive) and -0.68 (inactive)
- log fold change Tl+ flux (F380Y/beta4): 0.161 (active)
- log fold change Tl+ flux [11]: 0.00467 (inactive)
- log fold change Tl+ flux (R275C): 0.00823 (inactive)
- log fold change Tl+ flux (R275C/beta1): 0.184 (active)
- log fold change Tl+ flux (R275C/beta2Delta): 0.136 (active)
- log fold change Tl+ flux (R275C/beta4): 0.153 (active)
- log fold change Tl+ flux (R275C/Slo1WT/beta2): 0.0285 (inactive)

Structure (SMILES): O=C1C(CCS(=O)c2ccccc2)C(=O)N(c2ccccc2)N1c1ccccc1 (configuration not stated)
- inhibition [1]: 18.6%
- score [2]: 0.1
- cytochrome c release ratio [3]: 0.57
- inhibition of aggregation [4]: 71.9%
- glutamate uptake change [5]: -6.33%
- z-score [10]: -0.05 (inactive)
- log fold change Tl+ flux (F380Y/beta4): 0.0952 (inactive)
- log fold change Tl+ flux [11]: 0.000816 (inactive)
- log fold change Tl+ flux (R275C): -0.0788 (inactive)
- log fold change Tl+ flux (R275C/beta1): 0.0129 (inactive)
- log fold change Tl+ flux (R275C/beta2Delta): -0.0044 (inactive)
- log fold change Tl+ flux (R275C/beta4): -0.0311 (inactive)
- log fold change Tl+ flux (R275C/Slo1WT/beta2): 0.0214 (inactive)

Structure (SMILES): NS(=O)(=O)c1cc(C2(O)NC(=O)c3ccccc32)ccc1Cl (configuration not stated)
- inhibition [1]: 2.88%
- score [2]: 1.55
- cytochrome c release ratio [3]: 0.9
- inhibition of aggregation [4]: 77%
- glutamate uptake change [5]: -2.06%
- fluorescence ratio [6]: 0.81 (inactive)
- inhibition [7]: -2.27% (inactive)
- inhibition [8]: 1.05% (inactive)
- fluorescence ratio [9]: 1 (inactive)
- z-score [10]: 0.15 (inactive)
- log fold change Tl+ flux (F380Y/beta4): -0.0276 (inactive)
- log fold change Tl+ flux [11]: -0.00177 (inactive)
- log fold change Tl+ flux (R275C): -0.0359 (inactive)
- log fold change Tl+ flux (R275C/beta1): -0.0254 (inactive)
- log fold change Tl+ flux (R275C/beta2Delta): -0.0423 (inactive)
- log fold change Tl+ flux (R275C/beta4): -0.0855 (inactive)
- log fold change Tl+ flux (R275C/Slo1WT/beta2): 0.0191 (inactive)

Structure (SMILES): Cc1ccc(-c2cc(C(F)(F)F)nn2-c2ccc(S(N)(=O)=O)cc2)cc1
- inhibition [1]: 23.5%
- score [2]: -0.03
- cytochrome c release ratio [3]: 4.42
- inhibition of aggregation [4]: 77%
- glutamate uptake change [5]: -10.9%
- fluorescence ratio [6]: 1.06 (inactive)
- inhibition [7]: -14.1% (inactive)
- inhibition [8]: -0.48% (inactive)
- fluorescence ratio [9]: 1.02 (inactive)
- z-score [10]: 2.48 (active) and 1.33 (inactive) and 1.65 (inactive)
- log fold change Tl+ flux (F380Y/beta4): 0.0167 (inactive)
- log fold change Tl+ flux [11]: -0.0327 (inactive)
- log fold change Tl+ flux (R275C): -0.00943 (inactive)
- log fold change Tl+ flux (R275C/beta1): 0.012 (inactive)
- log fold change Tl+ flux (R275C/beta2Delta): -0.0274 (inactive)
- log fold change Tl+ flux (R275C/beta4): -0.00588 (inactive)
- log fold change Tl+ flux (R275C/Slo1WT/beta2): -0.0385 (inactive)
